Screening data as filed in PubChem.
Shown are actives, neighbours in structure and some others; about 6.6% of the full set was active somewhere.
MCF10A rerep – DNA re-replication induction in MCF 10a cells; Potency, µM (doses to about 46.1 µM), without a hit: top-dose activity, positive = re-replication, actives largely listed as activators; MCF 10A DNA re-replication, Hoechst nuclear intensity, 48 h; 350,000 compounds, 2.9% hits; further: % of control where 0% means no effect; nearly all actives have a fitted effect of over 50% in size
TSG101-PTAP inh – blocks PTAP/TSG101 interaction to inhibit HIV-1 budding. Q99816. Fluorescence polarization, FITC-PTAP peptide / Tsg101 binding. Potency, µM (highest dose often 115 µM), without a hit: at the highest dose activity change, negative = inhibition, usual class: inhibitors. 340,000 tested, under 10 active. AID 493005; active means well fitted inhibition curve with a large enough effect in the main read-out, with a control signal flat, not every such curve was filed as active; inconclusive means small, poorly fitted or top-dose-only effect, or effect the other way, or a change in a side signal; inactive means no such curve, though single readings can be large or run the other way; further: % of control where 0% means no effect
Target sequence (Q99816 whole entry, looked up): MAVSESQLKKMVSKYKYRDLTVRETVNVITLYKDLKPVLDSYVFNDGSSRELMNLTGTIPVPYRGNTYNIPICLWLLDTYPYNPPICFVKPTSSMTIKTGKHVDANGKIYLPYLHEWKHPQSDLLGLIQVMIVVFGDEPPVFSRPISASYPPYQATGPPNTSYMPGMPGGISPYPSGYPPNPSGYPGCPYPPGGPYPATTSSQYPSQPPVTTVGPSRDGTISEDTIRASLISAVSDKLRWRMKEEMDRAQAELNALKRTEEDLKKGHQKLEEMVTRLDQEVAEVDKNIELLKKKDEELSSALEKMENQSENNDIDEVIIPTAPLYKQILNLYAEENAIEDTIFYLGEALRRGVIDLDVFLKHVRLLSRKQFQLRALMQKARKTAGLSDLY
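Steps: Tsg101 binding domain dispensed (10 uM final), compounds pinned in DMSO, FITC-labeled PTAP-motif peptide added (50 nM final); after 20 min binding at room temperature, polarization measured.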
SW480 rereplic – induces DNA re-replication in SW480 colon adenocarcinoma cells; 340,000 compounds, 1.8% hits; Potency, µM (top dose mostly 46.1 µM), for the others: top-dose re-replication activation, usual class: activators; SW480 DNA re-replication, Hoechst DNA content imaging, 48 h; further: % of control where 0% means no effect; nearly all actives have a fitted effect of over 55% in size
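Compounds, transferred as 23 nL by pin tool, were incubated with cells for 48 hr; DNA content per nucleus was then quantified by Hoechst staining and fluorescence plate imaging.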
KB-V1 cytotox – KB-V1 MDR subline cytotoxicity. AID 1347076. 400,000 compounds, 3.4% hits. Potency, µM (top dose mostly 46.1 µM), most hits filed as cytotoxic. KB-V1 MDR cells viability, CellTiter-Glo, 72 h; further: on the % scale 0 is the no-effect control and ±100 the full control effect; nearly all actives have a fitted effect of over 60% in size
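Cells of the MDR subline KB-V1 are plated, dosed with compound at multiple concentrations, and incubated 72 h at 37 degrees C; CellTiter-Glo is then added and luminescence read after 10 min.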
KB-3-1 cytotox – kills parental KB-3-1 adenocarcinoma cells | KB-3-1 viability, CellTiter-Glo ATP luminescence, 72 h | Potency, µM (highest dose often 46.1 µM), actives largely listed as cytotoxic | AID 1347075 | 400,000 compounds, 1.4% hits; further: on the % scale 0 is the no-effect control and ±100 the full control effect; nearly all actives have a fitted effect of over 60% in size
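Cytotoxicity in the drug-sensitive parental line KB-3-1 was scored as loss of CellTiter-Glo luminescence following 72 h incubation with compound. Values come from curve fitting of normalized concentration-response data.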
RGS4 inhibitor – inhibitors of human regulator of G protein signaling 4; Potency, µM (series often up to 114 µM), without a hit: at the highest dose activity change, negative = inhibition, actives largely listed as inhibitors; AID 504845; P49798; Transcreener GDP fluorescence polarization, RGS4-accelerated GTP hydrolysis; 390,000 compounds, 0.039% hits; further: on the % scale 0 is the no-effect control and ±100 the full control effect; nearly all actives have a fitted effect of over 75% in size
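MLSMR compounds (23 nl, pin-transferred) preincubated 10 min at room temperature with a 500nM (2x) first reagent, then RGS4 at 900nM (2x) plus Transcreener GDP mix added; fluorescence polarization (620/688 nm) read before and after 90 min at 30 °C.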
Active calls of the source: *; [ ] = another dose, or the depositor's remark. Unless noted, the call rests on the fitted dose curve; in most records, active means well fitted curve in the direction sought with a large enough effect; inconclusive means small, poorly fitted or top-dose-only effect, or another doubt; inactive means no such curve, though single readings can be large; an effect the other way counts as inactive or inconclusive. Potency means the concentration at half of the fitted maximal effect.

Screening COC(=O)c1sc(N/N=C/c2ccc(C(C)C)cc2)nc1C returned MCF10A rerep 15µM*, TSG101-PTAP inh -3%, SW480 rereplic inconclusive, KB-V1 cytotox inactive, KB-3-1 cytotox inactive and RGS4 inhibitor -14%.
For COc1ccc(OCc2cc(C(=O)NC3Cc4ccccc4C3)no2)c(Cl)c1 the results were MCF10A rerep inconclusive, TSG101-PTAP inh 1%, SW480 rereplic inconclusive, KB-V1 cytotox inconclusive, KB-3-1 cytotox 4.6µM* and RGS4 inhibitor 32%.
`O=C(Nc1ccc2nc(SCC(=O)N3CCc4ccccc43)sc2c1)c1ccccc1` gave RGS4 inhibitor 22%.
CCOC(=O)C(C)Sc1nnc2ccc3ccccc3n12 (stereo unspecified) was read as RGS4 inhibitor -21%.
Screening COc1cccc(NS(=O)(=O)c2ccc3[nH]cc(C(=O)N(C)C4CCCCC4)c(=O)c3c2)c1 returned RGS4 inhibitor -14%.
`c1cc2c3c(c1)CCCN3CCC2` gave KB-V1 cytotox inactive and KB-3-1 cytotox inactive.
`Cc1ccc(NC(=O)CSc2nc(-c3ccco3)cc(C(F)(F)F)n2)cc1` gave KB-V1 cytotox inconclusive, KB-3-1 cytotox inconclusive and RGS4 inhibitor 13%.
For Cc1cnc(NC(=O)c2cccc(S(=O)(=O)N3CC(C)OC(C)C3)c2)s1 (stereo unspecified) the results were MCF10A rerep 5%, TSG101-PTAP inh 0%, SW480 rereplic -3%, KB-V1 cytotox 16µM*, KB-3-1 cytotox inconclusive and RGS4 inhibitor 25%.
For CCN1CCN(C2=C(NS(=O)(=O)c3ccc(NC(C)=O)cc3)C(=O)c3ccccc3C2=O)CC1 the results were MCF10A rerep inconclusive, TSG101-PTAP inh -6%, SW480 rereplic -1%, KB-V1 cytotox inactive, KB-3-1 cytotox inconclusive and RGS4 inhibitor 2%.
COc1cccc(C(=O)NNC(=S)NC2CCCCC2)c1 was read as MCF10A rerep -12%, TSG101-PTAP inh -1%, SW480 rereplic -3%, KB-V1 cytotox 23µM*, KB-3-1 cytotox inactive and RGS4 inhibitor -17%.
For COc1ccc2c(Sc3ccc(Cl)cc3)c(C(=O)N3CCCCC3)[nH]c2c1 the results were KB-V1 cytotox inactive, KB-3-1 cytotox inactive and RGS4 inhibitor 8%.
`CSc1cccc(NC(=O)C(c2ccccc2)N2Cc3ccccc3C2=O)c1` (stereo unspecified) gave RGS4 inhibitor 17%.
COc1ccc(/C=N/NC(=O)COc2ccccc2-c2ccccc2)cc1 was read as MCF10A rerep 0.82µM*, TSG101-PTAP inh 1%, SW480 rereplic 0.92µM*, KB-V1 cytotox 0.82µM*, KB-3-1 cytotox 1.2µM* and RGS4 inhibitor 6%.
Cc1cccc2cc(C#N)c(NCCCNS(=O)(=O)c3ccc(Cl)cc3)nc12 was read as MCF10A rerep inconclusive, TSG101-PTAP inh -3%, SW480 rereplic 16µM*, KB-V1 cytotox 9.2µM*, KB-3-1 cytotox inconclusive and RGS4 inhibitor 4%.
For Cc1ccc(-c2onc(C)c2C)cc1S(=O)(=O)NCc1ccco1 the results were RGS4 inhibitor -28%.
For O=C(CCc1ccccn1)NC1CCCc2c1cnn2-c1ccc(F)cc1F (stereo unspecified) the results were MCF10A rerep -2%, TSG101-PTAP inh -3%, SW480 rereplic -4%, KB-V1 cytotox 21µM*, KB-3-1 cytotox inconclusive and RGS4 inhibitor -4%.
`COc1ccc(Nc2nc(C)nc3c2nnn3Cc2ccccc2)cc1OC` gave MCF10A rerep 13%, TSG101-PTAP inh -1%, SW480 rereplic -1%, KB-V1 cytotox inconclusive, KB-3-1 cytotox inactive and RGS4 inhibitor 7%.
